In all, about 370,000 compounds went through this assay and about 4,100 (1.1%) were called active. The sample holds actives, similar compounds and a random draw of the others, so the mix is not that of the screen.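 How the source made its calls: active means inhibition above the mean over all tested compounds plus 3 SD (cut at about 3.6% in these data); inactive means the rest.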
test: DAX1 (NR0B1) inhibitors on StAR promoter, primary screen, cell-based, luminescence, SF-1 (NR5A1), full-length DAX-1 (AID 652010); conditions: HEK293T StAR-luciferase reporter, SF-1/DAX-1 repression relief; at 6.8 µM; stronger effect = higher value;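 further: 0% = DAX-1 cells with DMSO and 100% = cells lacking DAX-1 with DMSO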

Compound	inhibition
COC(=O)[C@]12C[C@H](CC(=O)NCCc3ccccc3OC)C(=O)N(Cc3ccccc3)C1=C[C@H](C(C)C)O[C@@H]2C1CC1	0.15% (inactive)
Cc1ccc(NC(=O)Nc2cc(C)nn2-c2ccccc2)cc1	-0.81% (inactive)
COc1cccc(CNC(=O)CNS(=O)(=O)c2ccc3nc(C)sc3c2)c1OC	-0.3% (inactive)
Cc1cccc(NC(=O)COc2ccc(Br)cc2C)n1	2.42% (inactive)
c1ccc(Cc2c(-c3ccco3)nc3c4ccccc4ccn23)cc1	5.34% (active)
COC(=O)[C@]12C[C@H](CC(=O)NCc3ccc(C)o3)C(=O)N(CCC3=CCCCC3)C1=C[C@H](C(C)(C)C)O[C@@H]2C	-0.72% (inactive)
Cc1ccnc(NC(=O)CCCOc2ccccc2)c1	0.57% (inactive)
Cc1cc(NC(=O)CSC2=NS(=O)(=O)c3cc(Cl)ccc3N2)no1	-0.79% (inactive)
C(=N\Nc1ccc2ccccc2n1)/c1ccc2c(c1)OCO2	8.27% (active)
Cc1ccc(-c2nc(-c3cccnc3)sc2CC(=O)Nc2ccc(C)c(Cl)c2)cc1	-0.1% (inactive)
COc1ccc(C(=O)Nc2ccc(-n3nncc3C(C)(C)C)cc2)cc1	-0.32% (inactive)
COC(=O)C1CN(CC(C)C)CCS(=O)(=O)N1Cc1ccc(F)cc1 (stereo unspecified)	-0.94% (inactive)
COc1ccc(Nc2ncc(F)c(N3CCOCC3)n2)cc1	4.78% (active)
COc1ccc(C(C#N)=C2C=CC(=NO)c3ccccc32)cc1	4.3% (active)
NN=C(NN=Cc1ccccc1)c1ccccc1	0.41% (inactive)
COc1ccc(S(=O)(=O)N(C)CC(=O)Nc2ccc3c(c2)OCCO3)cc1OC	0.16% (inactive)
O=C(Nc1ccc(N2CCN(C(=O)c3ccccc3)CC2)c(Cl)c1)c1cccnc1	-1.45% (inactive)
COc1cc(/C=C/C(=O)Nc2ccc(OC)c(S(=O)(=O)N3CCOCC3)c2)ccc1OCC#N	-2.07% (inactive)
CCCOc1ccc(C(=O)NCCc2ccccc2)cc1	5.47% (active)
O=C(CCS(=O)(=O)Cc1ccccc1)Nc1ccc2c(c1)OCCO2	-0.13% (inactive)
C/C(=N\OC(=O)c1ccccc1)c1c(C)nc2cc(C)ccn12	-0.48% (inactive)

Compound	inhibition
Cc1ccc(CSc2nnc(SCC(=O)NN=Cc3cc(Br)ccc3F)s2)cc1	-0.52% (inactive)
CC(C)(O)C#Cc1ccc(CNC[C@H]2O[C@@H](n3cnc4c(=O)[nH]c(N)nc43)[C@H](O)[C@@H]2O)s1	5.95% (active)
CC(C)(C)c1csc(NC2=NS(=O)(=O)c3ccccc32)n1	5.84% (active)
CCOc1cc(/C=N/O)ccc1OCc1ccccc1F	0.47% (inactive)
CCNC(=O)c1cccc(NC(=O)C2CC(=O)N(CCc3ccccc3)C2)c1 (stereo unspecified)	0.37% (inactive)
CSc1ncnc2c1ncn2CCCNCc1cccs1	0.19% (inactive)
COc1ccc(C(CNC(=O)c2cc(S(=O)(=O)Nc3cccc(C)c3)ccc2C)N2CCCC2)cc1 (stereo unspecified)	4.48% (active)
Cc1ccc2c(c1)C1CN(C)CCC1N2S(=O)(=O)c1ccc(Oc2ccc([N+](=O)[O-])cc2)cc1 (stereo unspecified)	-0.52% (inactive)
COc1ccccc1Cc1c(-c2ccc(F)cc2)nc2ccc(C)cn12	4.57% (active)
Cc1nc2ccc(C(=O)N3CCN(C(=O)C(C)(C)C)CC3)cc2n1C1CCCC1	1.16% (inactive)
O=C(Nc1ccc(S(=O)(=O)N2CCCCC2)cc1)c1cnccn1	0.17% (inactive)
COc1ccc(C(CNC(=O)c2cccc(NS(=O)(=O)c3ccc(C)c(F)c3)c2)N2CCCC2)cc1 (stereo unspecified)	2.54% (inactive)
CC(C)(C)c1ccc(/C=C/C(=O)Nc2ncccn2)cc1	3.9% (active)
CCCC[C@H](C(=O)N(CC)c1ccccc1)[C@@H](O)c1ccc2ccccc2c1	-1.35% (inactive)
COC(=O)C1=C(C)N(Cc2ccc(C(F)(F)F)cc2)C(=NCc2ccc(C(F)(F)F)cc2)NC1c1cccc(Cl)c1 (stereo unspecified)	0.24% (inactive)
Cc1ccccc1OCCC(=O)OCC(=O)NCCc1ccc(S(N)(=O)=O)cc1	2.36% (inactive)
CN(C)c1ccc(NC(=O)c2ccncc2)c2ccccc12	-0.26% (inactive)
CCOc1ccccc1NC(=O)CCc1nnc2ccc(NCc3ccco3)nn12	-0.55% (inactive)
O=C(CCl)NC1CCCCN(Cc2cccc(C(F)(F)F)c2)C1=O (stereo unspecified)	-3.93% (inactive)
CN(CCNC(=O)c1cc2c(-c3ccccc3F)nn(C)c2s1)C1CCCCC1	0.74% (inactive)
COCCNC(=S)c1ccc(OC)cc1	0.05% (inactive)

Compound	inhibition
Cc1cccc(C(=O)N2CCN(S(=O)(=O)N3CCCCC3)CC2)c1	1.49% (inactive)
CCCCOCCCNC(=O)C[C@H]1C[C@@]2(C(=O)OC)C(=C[C@H](C(C)(C)C)O[C@@H]2C)N(CCc2ccc(OC)c(OC)c2)C1=O	-0.4% (inactive)
O=C(CCCCCN1C(=O)C2C3C=CC(C3)C2C1=O)Nc1ccccn1 (stereo unspecified)	-0.18% (inactive)
CC(=O)N1CCCN(C2=Nc3ccccc3Sc3ccccc32)CC1	-0.16% (inactive)
O=C(NC(=S)Nc1ccccc1C(=O)O)c1ccc(-c2ccc(Br)cc2)o1	-0.57% (inactive)
CCCNC(=O)C1CC(=O)N(c2ccc(OCc3ccccc3)cc2)C1 (stereo unspecified)	5.35% (active)
COc1ccc(CCNC(=O)CSc2nc(-c3ccc(OC)c(OC)c3)ccc2C#N)cc1	-0.18% (inactive)
Cc1sc2ncnc(N3CCC(C(=O)NNC(=O)c4ccc(F)cc4)CC3)c2c1C	-3.62% (inactive)
Cc1ccc(-n2cc3ccc([N+](=O)[O-])cc3n2)cc1	4.78% (active)
CSc1ccc(CNC(=O)C2(C)CCCN2C)cc1 (stereo unspecified)	-0.07% (inactive)
N#Cc1ccc(-c2nc3cc(C#N)c(C#N)cc3nc2-c2ccccc2)cc1C#N	-0.36% (inactive)
O=C1/C(=C\Nc2ccccc2)CCN1c1ncccn1	0.43% (inactive)
CN(C)[C@H]1CCN(c2cccc3c2S(=O)(=O)N2CC[C@H](C2)O3)C1	0.33% (inactive)
COc1ccc(-c2csc3nc(-c4ccccc4F)oc(=O)c23)cc1OC	-0.99% (inactive)
CCC(=O)Nc1ccc(-c2ccc(N3CCCCC3)nn2)cc1	4.53% (active)
CN(C)S(=O)(=O)c1cccc(C(=O)N/N=C\c2ccco2)c1	0.25% (inactive)
CN1OC[C@@H]2CN(C(=O)c3ccc(-c4ccccc4)cc3)[C@H](c3ccc(-c4cccc(F)c4)cc3)C[C@@H]21	-1.11% (inactive)
Cc1ccccc1CS(=O)(=O)Cc1ccc(C(=O)Nc2ccc(Cl)cc2)o1	-3.88% (inactive)
O=C(CSc1nnc(-c2ccccn2)n1-c1ccc(Cl)cc1)Nc1ccccc1-c1ccccc1	-0.72% (inactive)
